Most compounds without a hit are left out; they make up all but 12% or so of the library.
AMA1 RON2 block – inhibitors of Plasmodium falciparum AMA1-RON2 interaction | AlphaScreen AMA1-biotinylated RON2 peptide binding | Potency, µM (series often up to 58.2 µM), for the others: at the top dose activity change, negative = inhibition, most hits filed as inhibitors | 360,000 tested, 0.2% active | AID 720542;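 also: 0% = vehicle wells and -100% = peptide control; nearly all actives have a fitted effect of over 45% in size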
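AMA1 (3D7) with his tag at 25 nM final met compounds first, then biotinylated RON2 peptide at 25 nM; detection used donor plus acceptor beads, 10 µg/mL apiece, read by AlphaScreen after 30 min at room temperature.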
SARS PLP yeast – SARS-CoV PLP inhibition in yeast. S. cerevisiae expressing SARS-CoV PLpro, growth rescue. Potency, µM (doses to about 32.9 µM), without a hit: top-dose activity, positive = growth rescue, hits mostly activators. 330,000 tested, 0.19% active; calls by dose curve; also: 0% is about no effect; nearly all actives have a fitted effect of over 55% in size
HCV inhibitor – inhibitors of hepatitis C virus infection. Huh7.5.1 HCVcc-Cre infection, luciferase reporter, 44 h. Potency, µM (series often up to 41.8 µM), for the others: at the highest dose activity change, negative = inhibition, usual class: inhibitors. 340,000 tested, 3.4% active. AID 651820; also: % is scaled to controls: 0 for no effect and ±100 for the full control effect
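1,000 cells/well; 4 h culture; + compound; + HCVcc-Cre (~0.5 moi); 44 h; luciferase substrate, RT 15 min; read 15 sec.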
NS1 inh – inhibitors of influenza NS1 protein function; Potency, µM (top dose mostly 46.1 µM), for the others: at the top dose activity, positive = more growth; 270,000 tested, 0.4% active; AID 2326; calls by dose curve; also: actives are rising curves; nearly all actives have a fitted effect of over 50% in size
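Read-out: OD600 growth recovery of NS1-expressing budding yeast. Cells grown overnight at 30C in -URA glucose medium, washed, resuspended and diluted 1:100 in 2% galactose assay medium, pH 6.0. Same strain lacking NS1 served as positive control.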
Pf growth 48h – P. falciparum growth inhibition at 48 hours (one generation); P. falciparum luciferase growth in erythrocytes, 48 h; Potency, µM (highest dose often 28.7 µM), without a hit: at the highest dose activity change, negative = inhibition, most hits filed as inhibitors; 310,000 tested, 5.9% active; AID 504832; also: % is scaled to controls: 0 for no effect and ±100 for the full control effect
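Cell-based growth assay: transgenic P. falciparum expressing firefly luciferase, cultured in red cells within RPMI 1640 containing 0.5% w/v Albumax, 24 mM bicarbonate and gentamycin. A drop in luciferase activity indicates inhibition.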
Pf growth 96h – P. falciparum growth inhibition at 96 hours. P. falciparum luciferase reporter growth, 96 h. Potency, µM (titrated, usually from 28.7 µM), for inactives: top-dose activity change, negative = inhibition, usual class: inhibitors. 320,000 tested, 6.9% active. AID 504834; also: % is scaled to controls: 0 for no effect and ±100 for the full control effect
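Two parasite generations (96 h, 37 C, 5% CO2) of compound exposure in infected erythrocytes (0.05% parasitemia, 2% hematocrit). Luciferase-reporter P. falciparum; decreased luminescence indicates inhibited growth, aimed at apicoplast-acting delayed death.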
* = called active by the depositor; ? = inconclusive; · = not tested or not shown; [ ] = another dose, or the depositor's remark. Unless noted, calls follow the shape of the dose curve; as a rule, active = well fitted curve in the direction sought with a large enough effect; inconclusive = small, poorly fitted or top-dose-only effect, or another doubt; inactive = no such curve, though single readings can be large; an effect the other way counts as inactive or inconclusive. Potency is read from the fitted curve at half-maximal effect.

SMILES | AMA1 RON2 block | SARS PLP yeast | HCV inhibitor | NS1 inh | Pf growth 48h | Pf growth 96h
CCCCCN(C(=O)NC(=O)Nc1ccc(C)cc1C)S(C)(=O)=O | 3.5% | -2.5% | 11.8% | · | -1.8% | 10.7%
O=C(N/N=C/c1c(O)n(CCC2=CCCCC2)c(=S)[nH]c1=O)c1ccccc1 | 33.8% | 11.2µM* | 7.7% | ? | 15.9% | 4.8%
CC[C@H](CN(C)C)C(=O)c1ccco1 | · | · | · | -3.9% | · | ·
CCOc1ccc(CCNC(=O)C2CCCN(c3nn4c(=O)cc(C)nc4s3)C2)cc1OCC (stereo not given) | 4.4% | -4.5% | ? | -19.9% | ? | 0.147µM*
Cc1cc(=O)n2nc(N3CCCC(C(=O)NC4CCC(C)CC4)C3)sc2n1 (stereo not given) | 18.6% | -2.5% | -0.8% | 11.8% | ? | 5.2%
CC(=O)c1cccc(NC(=O)c2ccc3c(=O)n4c(nc3c2)CCCCC4)c1 | -12.1% | 0.0% | ? | -6.0% | 15.8% | 4.6%
Cn1c(N)c(C(=O)COC(=O)C2(c3ccccc3F)CCCC2)c(=O)n(C)c1=O | -3.4% | -1.0% | -23.7% | -8.9% | -26.4% | -18.5%
O=C(Nc1cccc(S(=O)(=O)N2CCCC2)c1)c1ccc2c(=O)n3c(nc2c1)CCCCC3 | -12.2% | -7.7% | 2.82µM* | -30.5% | ? | 5.22µM*
CCN(C(=O)CN1CCCC(C)C1)c1c(N)n(Cc2ccccc2)c(=O)[nH]c1=O (stereo not given) | -3.5%[11.6 µM] | 2.4% | 0.4% | · | · | ·
O=C(CC1NCCNC1=O)NC1Cc2ccccc2C1 (stereo not given) | 9.4% | 1.0% | 16.9% | -3.6% | 38.6% | 36.3%
c1ccc(C(c2nnnn2C2CCCCC2)N2CCc3ccccc3C2)nc1 (stereo not given) | -18.2% | 0.7% | -27.4% | -37.8% | -7.1% | ?
CC(C)=CCCC(C)CN1CCC(N2CCC(C(=O)N3CCOCC3)CC2)CC1 (stereo not given) | -7.1% | -0.3% | 0.891µM* | 5.5% | ? | 27.1%
COc1cccc(N2CCN(S(=O)(=O)c3cc4c(cc3C)N(C)CCO4)CC2)c1 | ? | -24.3% | -11.8% | ? | ? | -0.4%
Cc1ccc(-c2nc(NC(=O)c3nn(C)cc3[N+](=O)[O-])sc2C)cc1 | -0.7% | -11.4% | 4.47µM* | 0.2% | 9.1% | ·
Cn1c(=O)c2c(nc(C3CC4C5CCC(C5)C4C3)n2C)n(C)c1=O (stereo not given) | -1.0% | · | ? | · | · | ·
CC(=O)Oc1ccc2ccc3ccc(C(C)=O)cc3c2c1 | 3.5% | · | 12.6µM* | · | · | ·
CCc1ccc2c(c1)CCCN2C(=O)c1ccccc1C(=O)O | 11.9% | -2.3% | 10µM* | -7.9% | ? | ·
CCOC(=O)C1CCCN(C(=O)Cn2c(=O)c3cccn3c3cccnc32)C1 (stereo not given) | -4.2% | -5.9% | ? | 0.6% | -11.8% | 10.4µM*
O=C(NCc1ccc(OC(F)(F)F)cc1)C1CC2Cn3c(nc4ccccc43)C2N1c1ccccc1 (stereo not given) | -3.1% | -8.3% | -8.1% | 1.0% | -8.8% | 51.5%
S=C(NC1CC1)N1CCN(c2ccc(Cl)cc2)CC1 | -1.3% | -1.3% | -3.3% | -4.9% | -5.7% | 0.0%
Cc1cc(OC(C)C(=O)NCc2cccnc2)c2c3c(c(=O)oc2c1)CCC3 (stereo not given) | -9.6% | -2.1% | ? | 5.1% | ? | 10.4µM*
Cc1ccc(N2C(=N)/C(=C3/Nc4ccccc4S3)C(c3ccccc3)C2=O)cc1 (stereo not given) | 6.4% | -8.2% | 16.4% | 5.5% | -1.5% | ?
COCCNC(=O)/C(C#N)=C/c1c(N2CCN(c3ccccc3)CC2)nc2c(C)cccn2c1=O | 5.9% | -2.4% | -19.7% | 1.0% | 13.1µM* | ?
COc1cccc(/C=N/n2nnnc2N)c1O | 0.3% | 0.1% | -6.7% | -7.2% | 25.1% | 34.3%
O=C(CCC(=O)Nc1ccc(F)cc1)N/N=C/c1ccc(Br)cc1 | -2.0% | 0.8% | -13.7% | 1.6% | -7.3% | 3.7µM*
SMILES | AMA1 RON2 block | SARS PLP yeast | HCV inhibitor | NS1 inh | Pf growth 48h | Pf growth 96h
Clc1ccc2c(NCc3cccs3)ncnc2c1 | -3.2% | 0.1% | ? | -9.0% | · | 23.1%
COc1ccc(N(CC(=O)Nc2ccccc2C(=O)O)S(=O)(=O)c2ccc(C)c([N+](=O)[O-])c2)cc1 | -8.5% | 0.4% | 23.9% | ? | -15.3% | 8.1%
CCCn1c(CN2CCN(C)CC2)nc2ccccc21 | 23.8% | 6.0% | -8.7% | 7.8% | · | -27.0%
COc1cccc(CCc2nnc(CCC(=O)N3CCCC3c3nccs3)o2)c1 (stereo not given) | 12.5% | -0.2% | 7.3% | 1.6% | -2.9% | 5.86µM*
CCC(C)(C)NC(=O)C(c1cccc(OC)c1OC)N(CCOC)C(=O)CCC(=O)Nc1cc(C)on1 (stereo not given) | 7.5% | 0.8% | 0.3% | -1.8% | 2.9% | 10.4µM*
CCN1C(=O)[C@H]2[C@@H](c3ccc(-c4ccc5c(c4)OCO5)c(OC)c3)N[C@@](C)(C(=O)OC)[C@H]2C1=O | 1.0% | -8.0% | 3.16µM* | · | · | ·
C#C[C@]1(O)CC[C@H]2C3CCC4=Cc5oncc5CC4(C)C3CCC21C (stereo not given in full) | · | · | · | -20.1% | · | ·
CN1CCc2c(C#N)c(N3CCOCC3)nc(NCC3CCCO3)c2C1 (stereo not given) | -4.5% | -0.1% | -13.7% | 4.1% | ? | ?
Cn1c(=O)c2c(nc(CN3CCC(C(N)=O)CC3)n2Cc2c(Cl)cccc2Cl)n(C)c1=O | 4.7% | -0.5% | -14.0% | ? | 11.7µM* | ·
COc1ccc(CCNC(=O)COc2ccc(N(C)S(=O)(=O)c3ccc(C)cc3)cc2)cc1OC | 0.5% | -1.0% | ? | · | -22.2% | 1.8%
COc1ccccc1NC(=S)N(Cc1cccnc1)Cc1ccco1 | -1.8% | -0.5% | 6.7% | · | 11.7µM* | -0.9%
O=C(/C=C/NCc1cccnc1)c1ccc(-c2ccccc2)cc1 | -19.1% | -23.2% | 8.8% | -118.1% | 22.4% | 0.0%
Cc1ccc(N(Cc2ccccc2)C(=O)Cc2ccc(S(=O)(=O)N3CCOCC3)s2)cc1 | -20.5% | 0.5% | ? | · | 13.1µM* | ?
Cc1ccc(C(=O)N2CCN(S(=O)(=O)N3CCCCC3)CC2)cc1 | 6.6% | ? | 9.8% | -6.3% | 14.4% | 10.4µM*
CC1(C)Cc2c(C#N)c(N3CCN(C(=O)c4ccccc4Cl)CC3)nc(-c3ccco3)c2CS1 | ? | -1.5% | ? | 13.5% | ? | 1.65µM*
O=C(CN1CCCCCCC1)N/N=C/c1ccc([N+](=O)[O-])o1 | 10µM* | -0.7% | ? | 6.2% | ? | 113.3%
O=C(c1ccccc1)N1N=C(c2ccccc2)CC1c1ccccc1 (stereo not given) | 13.8% | -1.3% | 12.8% | -0.6% | · | 2.33µM*
O=C(CNc1ccc2ccccc2c1)N/N=C/c1ccc(OC(=O)/C=C/c2ccco2)cc1 | 21.1% | 4.4% | 4.5% | 7.4% | 8.28µM* | 30.8%
CN1CCN(NC(=O)c2cc(-c3ccc(Cl)s3)nc3ccccc23)CC1 | 0.4% | 7.3% | ? | -5.4% | -23.0% | 12.8%
Cc1ccc(CC2CC(=O)N(c3cc(Cl)ccn3)C2=O)cc1 (stereo not given) | -15.4% | 0.8% | 12.9% | -1.2% | 8.9% | ?

Bioassay records as filed in PubChem.
